Consider 23 compounds from PubChem BioAssay AID651551 (Sanford-Burnham Center for Chemical Genomics, 2012).

This assay has as its target PEG-3 (UniProt Q6IN02). Description: GAPDH versus PEG-3 reporter suppression – cell-based, luminescence, counter-screen for PEG-3 promoter inhibitor project, SAR follow-up (AID 651551). Conditions: HeLa PEG-Prom / GAPDH luciferase reporter, 6 or 24 h, run 1, 24 h; at 99 µM (top of the series).

The structures appear in SMILES notation.

On to `COCCCNC(=O)c1ccc(Cn2c(=O)c3ccccc3n(Cc3ccccc3C#N)c2=O)cc1`, for which the inhibition % (higher = more inhibition) was found to be 54.2%. To `Cc1cc(NC(=O)c2ccccc2C(F)(F)F)n(-c2nc3ccccc3[nH]2)n1` belongs 93.5%; to `Cc1ccc(Cl)cc1Nc1nc(-c2sc(NC(=O)c3ccco3)nc2C)cs1`, 24.5%. As for `COc1ccc(Cl)cc1Nc1nc(-c2sc(NC(=O)c3ccccc3)nc2C)cs1`, the figure is 44.2%. As for `Cc1nc(NC(=O)c2ccccc2)sc1-c1csc(Nc2cccc(Cl)c2C)n1`, the figure is -27.2%. With `O=C(Nc1nc(-c2ccccc2)cs1)c1nn(-c2ccccc2)c(=O)c2ccccc12`, the inhibition % (higher = more inhibition) was found to be 13%. As for `Cc1cc(NC(=O)c2ccccc2C)n(-c2nc3ccccc3[nH]2)n1`, the figure is 47.5%; as for `COc1ccc(-n2nc(C(=O)NCC(=O)Nc3ccc(OC)c(OC)c3)c3ccccc3c2=O)cc1`, 53.3%; as for `O=C(Nc1nc2ccccc2s1)c1nn(-c2ccccc2)c(=O)c2ccccc12`, -7.12%. `CCCn1nc(C(=O)Nc2nc(-c3ccccn3)cs2)c2ccccc2c1=O`: the inhibition % (higher = more inhibition) came to 39.1%.

`Cc1cc(NC(=O)c2cccc(C)c2C)n(-c2nc3ccccc3[nH]2)n1`: the inhibition % (higher = more inhibition) was 79.1%. In the case of `Cc1nc(NC(=O)c2ccccc2)sc1-c1csc(Nc2ccccc2)n1`, the inhibition % (higher = more inhibition) came out at 73.4%.

Consider `CCCn1nc(C(=O)Nc2nc3ccccc3s2)c2ccccc2c1=O`, for which the inhibition % (higher = more inhibition) came to 33.1%. For `CCn1cc(C(=O)NCc2ccco2)c(=O)c2cc(S(=O)(=O)N3CCCC3)ccc21`, the inhibition % (higher = more inhibition) is 47.5%. As for `Cc1cc(NC(=O)c2ccccc2)n(-c2nc3ccccc3[nH]2)n1`, the figure is -6.81%; as for `O=C(Nc1nccs1)c1nn(-c2ccccc2)c(=O)c2ccccc12`, 41.8%; as for `COc1ccc(-n2nc(C(=O)NCC(=O)Nc3cccc(OC)c3)c3ccccc3c2=O)cc1`, 24.5%. To `Cc1nc(NC(=O)c2ccccc2)sc1-c1csc(Nc2ccccc2Cl)n1` belongs -64.6%; to `CCCn1nc(C(=O)Nc2nc(-c3ccncc3)cs2)c2ccccc2c1=O`, 31.6%.

Consider `COc1ccccc1Nc1nc(-c2sc(NC(=O)c3ccco3)nc2C)cs1`, for which the inhibition % (higher = more inhibition) turned out to be 18.8%. As for `COc1ccc(-n2nc(C(=O)NCC(=O)Nc3cc(OC)c(OC)c(OC)c3)c3ccccc3c2=O)cc1OC`, the figure is 47.5%; as for `CCn1nc(C(=O)Nc2nc(-c3ccccn3)cs2)c2ccccc2c1=O`, 49.2%; as for `Cc1cc(NC(=O)c2ccccc2)n(-c2nc3ccccc3n2C)n1`, 10.1%.
